Results on four compounds are retold here after PubChem BioAssay.

Where “and” joins values, the source holds several entries; their conditions need not be identical. Equal entries are not always repeated. Calls of active or inactive are those of the source. No stated cut-off is given here; in the data, active means inhibition above about 80%; inactive means the rest.

The first assay is described as follows: growth inhibition, MDA-MB-436, cell-based, BGB or cisplatin combos, synergistic combos for chromothripsis tumors (AID 1671458).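 Further: cells exposed for 96 hours; 0% = vehicle DMSO and 100% = killing by high DMSO.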 Particulars: MDA-MB-436 breast carcinoma growth inhibition, drug combinations; measured here: BGB combination; at 5 µM; stronger effect = higher value.
By inhibition is commonly meant the drop in the measured response relative to a control, in per cent. For `CCn1cc(C(=O)O)c(=O)c2cc(F)c(N3CCNCC3)nc21`, the inhibition was -20.2% and -12.6%.

With `O=C(O)CCCCCCCC(=O)O`, the inhibition is -29%.

As for `O=NN(CCCl)C(=O)NCCCl`, the inhibition was -8.63%.

On to `Cc1oncc1C(=O)Nc1ccc(C(F)(F)F)cc1`, for which the inhibition came to 48.9%.

Staying with this assay, now noted: MDA-MB-436 breast carcinoma growth inhibition, drug combinations; measured here: cisplatin combination; at 0.5 µM; stronger effect = higher value.
Consider `CCn1cc(C(=O)O)c(=O)c2cc(F)c(N3CCNCC3)nc21`, for which the inhibition was -12.3% and -35.3%.

For the compound `O=C(O)CCCCCCCC(=O)O`, the inhibition was -37.4%.

As to `O=NN(CCCl)C(=O)NCCCl`, the inhibition was -2.04%.

For the compound `Cc1oncc1C(=O)Nc1ccc(C(F)(F)F)cc1`, the inhibition is -7.42%.

The assay is the same for the next values; noted with them: MDA-MB-436 breast carcinoma growth inhibition, drug combinations; measured here: cisplatin combination; at 5 µM; stronger effect = higher value.
For `CCn1cc(C(=O)O)c(=O)c2cc(F)c(N3CCNCC3)nc21`, the inhibition is -9.88% and -14.8%.

In the case of `O=C(O)CCCCCCCC(=O)O`, the inhibition is -23.5%.

As for `O=NN(CCCl)C(=O)NCCCl`, the inhibition is -6.22%.

Consider `Cc1oncc1C(=O)Nc1ccc(C(F)(F)F)cc1`, for which the inhibition stood at 42.4%.

The nature of a further assay: UWB1.289_BRCA1 ovarian cancer growth, cell-based, BGB or cisplatin combinations (AID 1671459). Particulars: UWB1.289 BRCA1 ovarian carcinoma, drug combinations, BGB combination, concentration series, at 5 µM, stronger effect = higher value.
As to `CCn1cc(C(=O)O)c(=O)c2cc(F)c(N3CCNCC3)nc21`, the inhibition was -1.06% and 7.56%.

Regarding `O=C(O)CCCCCCCC(=O)O`, the inhibition was -15.5%.

As to `O=NN(CCCl)C(=O)NCCCl`, the inhibition amounted to 3.47%.

For the compound `Cc1oncc1C(=O)Nc1ccc(C(F)(F)F)cc1`, the inhibition was 74.1%.

The same assay, now with this note: UWB1.289 BRCA1 ovarian carcinoma, drug combinations, at 0.5 µM, stronger effect = higher value.
For the compound `CCn1cc(C(=O)O)c(=O)c2cc(F)c(N3CCNCC3)nc21`, the inhibition was -12.5% (inactive) and 3.88% (inactive).

For `O=C(O)CCCCCCCC(=O)O`, the inhibition was -19.3% (inactive).

On to `O=NN(CCCl)C(=O)NCCCl`, for which the inhibition was -1.58% (inactive).

With `Cc1oncc1C(=O)Nc1ccc(C(F)(F)F)cc1`, the inhibition was 6.99% (inactive).

The same assay, now with this note: UWB1.289 BRCA1 ovarian carcinoma, drug combinations, cisplatin combination, concentration series, at 5 µM, stronger effect = higher value.
On to `CCn1cc(C(=O)O)c(=O)c2cc(F)c(N3CCNCC3)nc21`, for which the inhibition is 0.876% and 19.6%.

With `O=C(O)CCCCCCCC(=O)O`, the inhibition was -16.1%.

`O=NN(CCCl)C(=O)NCCCl`: the inhibition stood at 19.3%.

Take `Cc1oncc1C(=O)Nc1ccc(C(F)(F)F)cc1`: the inhibition amounted to 66.1%.

A short description of a further assay: drug combination toxicity in non-malignant astrocytes – cell-based, BGB or cisplatin IC20 combos, cytotoxicity control for chromothriptic childhood tumor combination screen (AID 1671460).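 Further: cells exposed to compounds for 96 hours before viability readout; 0% = vehicle and 100% = killing control.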 The following applies: Human astrocytes, viability inhibition, drug combinations; at 0.5 µM; stronger effect = higher value.
Regarding `CCn1cc(C(=O)O)c(=O)c2cc(F)c(N3CCNCC3)nc21`, the inhibition was 8.11% (inactive) and 6.08% (inactive).

`O=C(O)CCCCCCCC(=O)O`: the inhibition is -11.4% (inactive).

Take `O=NN(CCCl)C(=O)NCCCl`: the inhibition is 12.8% (inactive).

Take `Cc1oncc1C(=O)Nc1ccc(C(F)(F)F)cc1`: the inhibition was 23.1% (inactive).

The same assay, now with this note: Human astrocytes, viability inhibition, drug combinations; measured here: combo with BGB IC20; at 0.5 µM; stronger effect = higher value.
Consider `CCn1cc(C(=O)O)c(=O)c2cc(F)c(N3CCNCC3)nc21`, for which the inhibition is 13.6% and -6.3%.

As to `O=C(O)CCCCCCCC(=O)O`, the inhibition was -13.8%.

For the compound `O=NN(CCCl)C(=O)NCCCl`, the inhibition came to 26.4%.

In the case of `Cc1oncc1C(=O)Nc1ccc(C(F)(F)F)cc1`, the inhibition stood at 15.1%.

Still in this assay, the particulars now being: Human astrocytes, viability inhibition, drug combinations; measured here: combo with cisplatin IC20; at 0.5 µM; stronger effect = higher value.
For the compound `CCn1cc(C(=O)O)c(=O)c2cc(F)c(N3CCNCC3)nc21`, the inhibition was -5.13% and 23.3%.

In the case of `O=C(O)CCCCCCCC(=O)O`, the inhibition is -20%.

On to `O=NN(CCCl)C(=O)NCCCl`, for which the inhibition amounted to 2.42%.

Consider `Cc1oncc1C(=O)Nc1ccc(C(F)(F)F)cc1`, for which the inhibition came out at 28.3%.

A further assay can be described thus: BT084 cell growth, single and combined drugs, ICGC_MB145, cisplatin and BGB IC40 combos (AID 1671461).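 Further: cells exposed to drugs for 96 hours; 0% = vehicle DMSO and 100% = high DMSO full killing control.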 Particulars: BT084 medulloblastoma cells, drug combinations, at 0.5 µM, stronger effect = higher value.
In the case of `CCn1cc(C(=O)O)c(=O)c2cc(F)c(N3CCNCC3)nc21`, the inhibition is -14.2% (inactive).

As to `O=C(O)CCCCCCCC(=O)O`, the inhibition was -17.8% (inactive).

`O=NN(CCCl)C(=O)NCCCl`: the inhibition is -12.6% (inactive).

As to `Cc1oncc1C(=O)Nc1ccc(C(F)(F)F)cc1`, the inhibition was 5.65% (inactive).

Still in this assay, the particulars now being: BT084 medulloblastoma cells, drug combinations, cisplatin combination, at 0.5 µM, stronger effect = higher value.
Consider `CCn1cc(C(=O)O)c(=O)c2cc(F)c(N3CCNCC3)nc21`, for which the inhibition is -20.2% and 4.87%.

In the case of `O=C(O)CCCCCCCC(=O)O`, the inhibition was -4.5%.

For the compound `O=NN(CCCl)C(=O)NCCCl`, the inhibition is -0.565%.

In the case of `Cc1oncc1C(=O)Nc1ccc(C(F)(F)F)cc1`, the inhibition was -5.97%.

The assay is the same for the next values; noted with them: BT084 medulloblastoma cells, drug combinations, cisplatin combination, at 5 µM, stronger effect = higher value.
Consider `CCn1cc(C(=O)O)c(=O)c2cc(F)c(N3CCNCC3)nc21`, for which the inhibition is -328% and -22.3%.

For the compound `O=C(O)CCCCCCCC(=O)O`, the inhibition is -12.5%.

For `O=NN(CCCl)C(=O)NCCCl`, the inhibition was found to be 5.72%.

On to `Cc1oncc1C(=O)Nc1ccc(C(F)(F)F)cc1`, for which the inhibition was determined as 60.5%.

The assay is the same for the next values; noted with them: BT084 medulloblastoma cells, drug combinations, measured here: BGB IC40 combination 0.05 uM, at 0.05 µM, stronger effect = higher value.
Take `CCn1cc(C(=O)O)c(=O)c2cc(F)c(N3CCNCC3)nc21`: the inhibition is -15.2% and 5.81%.

Turning to `O=C(O)CCCCCCCC(=O)O`, the inhibition is 4.07%.

On to `O=NN(CCCl)C(=O)NCCCl`, for which the inhibition stood at 22.3%.

On to `Cc1oncc1C(=O)Nc1ccc(C(F)(F)F)cc1`, for which the inhibition came to 32%.

The same assay, now with this note: BT084 medulloblastoma cells, drug combinations, single agent, at 5 µM, stronger effect = higher value.
Consider `CCn1cc(C(=O)O)c(=O)c2cc(F)c(N3CCNCC3)nc21`, for which the inhibition was -15.6% and -14.8%.

For `O=C(O)CCCCCCCC(=O)O`, the inhibition was -1.2%.

Regarding `O=NN(CCCl)C(=O)NCCCl`, the inhibition was found to be 10.8%.

With `Cc1oncc1C(=O)Nc1ccc(C(F)(F)F)cc1`, the inhibition was determined as 51.2%.

A further assay in a line: RCMB18 cell growth, single agent and combined, cisplatin and BGB IC40 combos (AID 1671462).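 Further: cells exposed to compound for four days.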 The following applies: RCMB18 medulloblastoma cells, at 0.5 µM, stronger effect = higher value.
As to `CCn1cc(C(=O)O)c(=O)c2cc(F)c(N3CCNCC3)nc21`, the inhibition was -23.5% (inactive) and -3.9% (inactive).

`O=C(O)CCCCCCCC(=O)O`: the inhibition was -9.8% (inactive).

Take `O=NN(CCCl)C(=O)NCCCl`: the inhibition is -5.05% (inactive).

As for `Cc1oncc1C(=O)Nc1ccc(C(F)(F)F)cc1`, the inhibition was -7.24% (inactive).

Still in this assay, the particulars now being: RCMB18 medulloblastoma cells, cisplatin combo, at 5 µM, stronger effect = higher value.
With `CCn1cc(C(=O)O)c(=O)c2cc(F)c(N3CCNCC3)nc21`, the inhibition is -47.1% and 18.7%.

Regarding `O=C(O)CCCCCCCC(=O)O`, the inhibition is -40.4%.

Take `O=NN(CCCl)C(=O)NCCCl`: the inhibition was -0.239%.

For `Cc1oncc1C(=O)Nc1ccc(C(F)(F)F)cc1`, the inhibition was 23.6%.

Staying with this assay, now noted: RCMB18 medulloblastoma cells, measured here: BGB IC40 combination, at 0.05 µM, stronger effect = higher value.
Consider `CCn1cc(C(=O)O)c(=O)c2cc(F)c(N3CCNCC3)nc21`, for which the inhibition is -10.4% and 1.16%.

Turning to `O=C(O)CCCCCCCC(=O)O`, the inhibition was -4.46%.

On to `O=NN(CCCl)C(=O)NCCCl`, for which the inhibition was -34.5%.

Consider `Cc1oncc1C(=O)Nc1ccc(C(F)(F)F)cc1`, for which the inhibition is -20.4%.

The same assay, now with this note: RCMB18 medulloblastoma cells, measured here: combination with cisplatin, at 0.5 µM, stronger effect = higher value.
In the case of `CCn1cc(C(=O)O)c(=O)c2cc(F)c(N3CCNCC3)nc21`, the inhibition is -40.4% and 9.59%.

Regarding `O=C(O)CCCCCCCC(=O)O`, the inhibition was -13.4%.

In the case of `O=NN(CCCl)C(=O)NCCCl`, the inhibition stood at 22.9%.

`Cc1oncc1C(=O)Nc1ccc(C(F)(F)F)cc1`: the inhibition was -2.75%.
